High-throughput results from PubChem BioAssay.
CYP2C9 inhib: human CYP2C9 inhibition. P11712. CYP2C9 Supersomes, luciferin-H conversion, luminescence. inhibition, % at 5 µM. actives 20% (n = 96,000);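 active = blocking of liver enzyme CYP2C9 beyond about 50% at 5 µM, limit read from the data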
Target sequence (P11712 whole entry, looked up): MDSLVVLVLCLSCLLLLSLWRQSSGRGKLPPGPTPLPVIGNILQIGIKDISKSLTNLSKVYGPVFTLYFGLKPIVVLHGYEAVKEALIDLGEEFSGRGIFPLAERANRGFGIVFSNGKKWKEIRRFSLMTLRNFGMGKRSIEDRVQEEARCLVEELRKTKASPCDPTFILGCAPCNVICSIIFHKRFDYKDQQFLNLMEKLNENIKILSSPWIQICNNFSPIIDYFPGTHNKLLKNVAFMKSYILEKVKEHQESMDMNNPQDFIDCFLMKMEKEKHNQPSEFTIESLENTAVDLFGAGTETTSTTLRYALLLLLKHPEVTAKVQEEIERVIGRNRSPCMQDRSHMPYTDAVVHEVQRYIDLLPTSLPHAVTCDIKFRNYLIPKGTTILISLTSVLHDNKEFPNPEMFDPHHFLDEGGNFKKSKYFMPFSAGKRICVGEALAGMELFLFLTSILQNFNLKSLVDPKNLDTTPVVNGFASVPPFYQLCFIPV
CYP2C9 act: increases human cytochrome P450 2C9 activity. P11712. recombinant CYP2C9, luciferin-H conversion, luminescence; hits give high values; factor 1 = untreated enzyme, 0 = blocked. activation factor at 5 µM. actives 1.4% (n = 96,000). AID 1024;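 active = activation factor of 2 or more for CYP2C9 at a 5 µM dose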
CYP2C19 inh: inhibitors of human CYP2C19 | CYP2C19 Supersomes, luciferin-H EGE luminescence, 30 min | actives 21% (n = 96,000) | P33261 | inhibition, % at 5 µM | AID 778;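 active = CYP2C19 inhibition above a set limit at 5 µM in the primary screen, cut at about 50% in these data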
PLK1 inh: inhibitors of human PLK1 kinase; actives 0.53% (n = 97,000); P53350; AID 619; recombinant PLK1 kinase, TR-FRET peptide phosphorylation; inhibition, % at 10 µM;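 active = inhibition of 50% or more in the single-concentration screen; inactive = inhibition below 50%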
CYP2C19 activ: activators of human cytochrome P450 2C19. P33261. recombinant CYP2C19, luciferin-H EGE luminescence; hits give high values; 0 = fully inhibited enzyme, 1 = untreated enzyme. activation factor at 5 µM. 96,000 tested, under 10 active. AID 1025;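 active = activation factor of at least 2 at 5 µM in the primary screen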
Plk1 PBD FP: inhibitors of human Plk1 polo box domain binding; Plk1 PBD phosphopeptide binding, fluorescence polarization; AID 693; actives 0.13% (n = 97,000); inhibition, %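 (tested at about 20 µM)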; in the data active = inhibition above about 34%, passing the limit was not always enough
A number is an active result; n = inactive; x = no result shown. A selection: hits, their analogues and other compounds. The true share with any hit is near 28%.

SMILES	CYP2C9 inhib	CYP2C9 act	CYP2C19 inh	PLK1 inh	CYP2C19 activ	Plk1 PBD FP
COc1ccc(C(=O)NC2CCN(S(=O)(=O)Cc3ccccc3)CC2)c(OC)c1	n	n	n	n	n	n
CC(C)OCCCNc1nc2c([nH]1)c(=O)n(C)c(=O)n2C	n	n	n	x	n	x
Cc1cccc(N(CC(=O)NCc2ccc3c(c2)OCO3)C(=O)CCC(=O)Nc2ccccn2)c1C	59	n	82	n	n	n
CC1CCc2c(sc(NC(=O)CN3CCN(C(=O)c4ccco4)CC3)c2C#N)C1 (configuration not stated)	n	n	n	n	n	n
Cc1ccc(NC(=O)c2oc3ccccc3c2NC(=O)c2ccc3c(c2)OCO3)cc1	50.7	n	n	n	n	n
COc1ccc(OC)c(NC(=O)C(Sc2ccccc2)c2ccccc2)c1 (configuration not stated)	n	n	56	n	n	n
CC1(C)N=C(c2cccc(F)c2)C(=O)N1	n	n	60.2	n	n	n
O=C(CSc1nc2ccccc2s1)N1CCN(C(=O)c2ccco2)CC1	n	n	n	n	n	n
O=C(CN1CCC(n2nnc3cc(F)ccc32)CC1)NCCc1nc2ccccc2[nH]1	n	n	n	n	n	n
CCC(=O)Nc1nnc(SCC(=O)Nc2ccc(F)cc2)s1	n	n	n	n	n	n
CC1(C)CC(=O)CC(C2(O)C(=O)N(Cc3ccccc3)c3ccccc32)O1 (configuration not stated)	n	n	n	n	n	n
Cc1ccc2nc(Cc3ccc(N)cc3)oc2c1	n	n	69.2	n	n	n
Cc1ccccc1-n1c(C)nnc1SCC(=O)NCC1CCCO1 (configuration not stated)	n	n	n	x	n	x
C/C(=C/C=N/Nc1nc(N2CCCCC2)nc(N2CCCCC2)n1)c1ccccc1	n	n	n	n	n	n
O=S(=O)(Nc1cccc2cn[nH]c12)c1ccc(F)cc1	n	n	82.1	n	n	n
COc1ccc(C(C)(C)C)cc1S(=O)(=O)N1CCN(C)CC1	n	2	n	n	n	n
O=C(NCc1ccccc1)c1ccc(C2SCC(=O)N2Cc2ccccc2)cc1 (configuration not stated)	x	x	x	n	x	n
COc1ccccc1NC(=O)N(Cc1ccco1)Cc1cc2cc(C)cc(C)c2[nH]c1=O	62	n	60	n	n	n
COc1cccc(C2C(=O)N(C3CCCCC3)CC(=O)N2Cc2ccc(F)cc2)c1 (configuration not stated)	n	n	n	n	n	n
COc1ccc(OC)c(-c2cc(C3CCN(c4ncccc4[N+](=O)[O-])CC3)[nH]n2)c1	n	n	n	n	n	n
CCC(CC)C(=O)Nc1cccc(C(=O)Nc2ccc(S(=O)(=O)Nc3ccc(C)cc3)cc2)c1	90.5	n	86.8	n	n	n
CC(C)OC(=O)c1c(-c2ccc(C(C)C)cc2)csc1NC(=O)C1CCCO1 (configuration not stated)	n	n	n	n	n	n
COc1nc(OC/C(N)=N/O)nc(N2CCOCC2)n1	n	n	n	x	n	x
FC(F)(F)c1cccnc1N1CCN(c2ncnc3nc[nH]c23)CC1	n	n	83	x	n	x
O=C(c1ccccc1Cl)N(C(=O)c1ccccc1Cl)c1nccc(-c2cccs2)n1	76.8	n	n	n	n	n
Cc1ccc([N+](=O)[O-])cc1N=C(c1cccc(Br)c1)N1CCOCC1	52	n	64	n	n	n
C=CCc1cccc2cc(C(=O)N3CCN(C(=O)c4ccco4)CC3)c(=O)oc12	n	2.3	n	n	n	n
O=C(Nc1cccc(Br)c1)c1ccc(Cl)c(S(=O)(=O)N2CCOCC2)c1	x	x	x	n	x	n
c1cncc(CNC2CCCc3ccccc32)c1 (configuration not stated)	n	n	n	n	n	n
COC(=O)c1ccc2c(c1)S(=O)(=O)NC(=NCc1ccco1)S2	n	n	n	n	n	n
